Assay outcomes (PubChem BioAssay)
S-ASM inh: blocks human secretory acid sphingomyelinase; P17405; placental ASM, HMU-PC fluorogenic substrate, 60 min; Potency, µM (highest dose often 57.5 µM), without a hit: at the highest dose activity change, negative = inhibition, most hits filed as inhibitors; hit rate 0.006% among 340,000; note: potency is the fitted concentration of half-maximal effect
Target sequence (P17405 47-631 limits assumed): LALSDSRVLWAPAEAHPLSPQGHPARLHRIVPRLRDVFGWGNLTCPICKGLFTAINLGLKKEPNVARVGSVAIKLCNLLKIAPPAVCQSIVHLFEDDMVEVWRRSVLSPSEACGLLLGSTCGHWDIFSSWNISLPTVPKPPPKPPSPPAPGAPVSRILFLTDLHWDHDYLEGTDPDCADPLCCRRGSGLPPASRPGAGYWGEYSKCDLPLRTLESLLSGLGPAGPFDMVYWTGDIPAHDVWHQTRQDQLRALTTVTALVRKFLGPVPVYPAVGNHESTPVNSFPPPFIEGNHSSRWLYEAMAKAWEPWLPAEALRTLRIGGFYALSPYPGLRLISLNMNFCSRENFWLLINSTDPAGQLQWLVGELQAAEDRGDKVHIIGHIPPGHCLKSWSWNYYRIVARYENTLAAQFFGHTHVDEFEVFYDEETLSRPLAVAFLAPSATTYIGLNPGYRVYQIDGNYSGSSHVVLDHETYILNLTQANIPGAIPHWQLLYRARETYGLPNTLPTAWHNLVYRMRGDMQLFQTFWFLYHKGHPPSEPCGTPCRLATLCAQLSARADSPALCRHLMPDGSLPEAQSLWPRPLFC
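Fluorogenic HMU-PC substrate (9 uM final) is turned over by placental ASM in 60 min at 37 C after a 10 min compound preincubation. Reaction ended by alkaline stop (pH 10), with fluorescence read at 386/447 nm.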
KB-V1 cytotox: KB-V1 MDR subline cytotoxicity; KB-V1 MDR cells viability, CellTiter-Glo, 72 h; Potency, µM (titrated, usually from 46.1 µM), hits mostly cytotoxic; hit rate 3.4% among 400,000; AID 1347076; note: potency is the fitted concentration of half-maximal effect; % is set by controls: 0 for no effect and ±100 for the full control effect; nearly all actives have a fitted effect of over 60% in size
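KB-V1 MDR subline cells in DMEM (phenol-red free, 10% FBS) exposed to compounds in qHTS concentration series for 72 h at 37 degrees C. Viability read by CellTiter-Glo luminescence; concentration-effect curves fitted after normalization and correction.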
Giardia killer: Giardia lamblia killing; activity change, % at 7.66 µM, hits read low; AID 540267; Giardia lamblia trophozoite viability; hit rate 0.15% among 340,000; in the data active = activity change below about -80%; inconclusive = between about -30% and that limit;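 note: parasites exposed to compound for two days anaerobically before the ATP read; % is set by controls: 0 for no effect and ±100 for the full control effect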
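Trophozoite viability was measured as ATP-dependent luminescence, read 15-30 min after reagent addition. Before that, parasites at 100 cells/well were exposed to compounds for 48 h, anaerobically, at 37 deg C.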
MCF10A rereplic: DNA re-replication induction in MCF 10a cells. Potency, µM (series often up to 46.1 µM), for inactives: top-dose activity, positive = re-replication, most hits filed as activators. MCF 10A DNA re-replication, Hoechst nuclear intensity, 48 h. hit rate 2.9% among 350,000; note: potency is the fitted concentration of half-maximal effect; % of control where 0% means no effect; nearly all actives have a fitted effect of over 50% in size
KB-3-1 tox: kills parental KB-3-1 adenocarcinoma cells | hit rate 1.4% among 400,000 | KB-3-1 viability, CellTiter-Glo ATP luminescence, 72 h | Potency, µM (highest dose often 46.1 µM), actives largely listed as cytotoxic; note: potency is the fitted concentration of half-maximal effect; % is set by controls: 0 for no effect and ±100 for the full control effect; nearly all actives have a fitted effect of over 60% in size
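KB-3-1 parental drug-naive adenocarcinoma cells in DMEM/10% FBS, incubated 72 h at 37 C with pin-transferred compounds across a concentration series. Viability by CellTiter-Glo luminescence; concentration-response curves fitted after normalization.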
SW480 rereplic: induces DNA re-replication in SW480 colon adenocarcinoma cells; SW480 DNA re-replication, Hoechst DNA content imaging, 48 h; Potency, µM (doses to about 46.1 µM), inactives show at the highest dose re-replication activation, usual class: activators; hit rate 1.8% among 340,000; note: potency is the fitted concentration of half-maximal effect; % of control where 0% means no effect; nearly all actives have a fitted effect of over 55% in size
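Cells (250 per well) received 23 nL compound or DMSO by pin tool and were kept 48 hr at 37 C, 5% CO2. Nuclei were then stained with Hoechst for 40 min and scanned for DNA content.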
* marks the source's active call; other numbers are inactive results; i = inactive; ? = inconclusive; / = not tested or not shown. Only some compounds are listed: those with a hit (about 6.9% of all), similar ones and a draw of the others. Unless noted, calls come from the whole dose curve; as a rule, active = well fitted curve in the direction sought with a large enough effect; inconclusive = small, poorly fitted or top-dose-only effect, or another doubt; inactive = no such curve, though single readings can be large; an effect the other way counts as inactive or inconclusive.

SMILES | S-ASM inh | KB-V1 cytotox | Giardia killer | MCF10A rereplic | KB-3-1 tox | SW480 rereplic
COC(=O)c1cccc(CN2C(=O)SC(Nc3ccccc3C)C2=O)c1 (configuration not stated) | / | i | / | / | i | /
COc1cc2ccccc2nn1 | i | i | -3 | -15% | i | -114%
CCN(CC)c1ccc(/C=N/NC(=S)NCc2ccc(OC)cc2)cc1 | i | i | -10 | 10µM* | i | ?
CCCCN(C(=O)c1ccc(NC2CC2)c([N+](=O)[O-])c1)c1c(N)n(CCCC)c(=O)[nH]c1=O | 3% | i | 3 | 4% | i | -5%
C=CCN(C(=O)CNC(=O)c1ccco1)C(C(=O)NC1CCCCC1)c1cccnc1 (configuration not stated) | -2% | i | 11 | -2% | i | -8%
CC(C(=O)NC(=O)NC1CCCCC1)N1CCN(C(c2ccccc2)c2ccccc2)CC1 (configuration not stated) | 0% | 9.2µM* | 11 | 2% | ? | 0%
COc1ccc(NS(=O)(=O)c2ccc(O)c(C(=O)OCC(=O)NC(C)C3CC4CCC3C4)c2)cc1 (configuration not stated) | -1% | i | -16 | 5% | i | 1%
CCN1C(=O)CC(C(=O)Nc2ccc(F)cc2)SC1=Nc1cccc(OC)c1 (configuration not stated) | -9% | 18µM* | 0 | 21% | ? | 3%
CN(C)c1ccc(NC2=C(Cl)C(=O)c3ccccc3C2=O)cc1 | -15% | i | -2 | 4.1µM* | ? | 2.9µM*
Cc1ccc(Cl)c2sc(N3CCN(C(=O)C4CC4)CC3)nc12 | / | ? | / | / | i | /
Cc1ccc(-c2cnc3c(c2)C(=O)N([C@H](C)CO)C[C@H](C)[C@@H](CN(C)Cc2ccccc2F)O3)cc1 | / | i | / | / | i | /
CN(CC(=O)Nc1cccc(F)c1)C(=O)c1cc(-c2ccccc2)nc2ccccc12 | -7% | ? | -1 | ? | i | 21%
COc1ccc(C2CC(c3ccccc3Cl)=NN2c2ccc(S(N)(=O)=O)cc2)cc1 (configuration not stated) | i | i | -3 | ? | i | 2.3µM*
COc1ccc(-n2ncc3c(N4CCN(Cc5ccccc5)CC4)ncnc32)cc1 | -2% | 13µM* | -19 | 21µM* | ? | ?
COc1ccc(NC(=O)/C(Cl)=C(/Cl)S(=O)(=O)Cc2ccccc2)cn1 | -13% | ? | 2 | ? | ? | ?
CC(C)(C)S(=O)(=O)/C(C#N)=C/Nc1ccccn1 | 1% | i | 9 | -1% | i | -7%
Cc1c(C#N)c(NC(=O)CCl)n(Cc2ccc(F)cc2)c1C | 4% | i | -9 | ? | ? | ?
COc1ccc(Br)cc1/C=N/NC(=O)c1ccc(COc2ccc3c(c2)CCC3)o1 | 66% | i | 13 | 12µM* | i | 18%
Cc1ccc(C(=O)/C=C/Nc2cccc(O)c2)cc1 | -1% | i | 2 | 23µM* | i | ?
COc1cccc(C(=O)CSc2nnc(COc3cccc4cccnc34)o2)c1 | -1% | i | -4 | 6.5µM* | i | 5.2µM*
O=C(Nc1nnc(S(=O)(=O)N2CCCc3ccccc32)s1)c1ccccc1Cl | / | i | / | / | i | /
Cc1ccc(S(=O)(=O)N2Cc3ccccc3CC2C(=O)N(C)C)cc1 (configuration not stated) | / | i | / | / | i | /
CCNC(=S)NNC(=O)c1cc(-c2ccc(OC)cc2)nc2ccccc12 | 32% | 9.2µM* | ? | 14% | ? | /
CC(C)C(=O)NCC(c1ccc2c(c1)OCO2)N1CCN(c2ccccc2)CC1 (configuration not stated) | / | i | / | / | i | /
Cc1ccc(S(=O)(=O)C(C#N)c2nc3ccccc3nc2N2CC(C)OC(C)C2)cc1C (configuration not stated) | 30% | i | 22 | 15µM* | i | ?
SMILES | S-ASM inh | KB-V1 cytotox | Giardia killer | MCF10A rereplic | KB-3-1 tox | SW480 rereplic
O=C(N/N=C/C(Br)=C\c1ccccc1)c1n[nH]c2c1CCC2 | -11% | ? | -12 | ? | i | 0.52µM*
N#CC1(Cc2ccccc2Cl)c2ccccc2C=CN1C(=O)c1ccccc1 (configuration not stated) | -3% | 21µM* | 7 | 11% | ? | 4%
CCOC(=O)CSc1nc(NCc2ccco2)c2ccccc2n1 | 3% | i | -17 | 21% | i | -10%
CCOc1ccc(NC(=O)COC(=O)c2ccccc2OCC(=O)N(C)C)cc1 | / | i | / | / | ? | /
CC1=C(C(=O)NCc2cccc(F)c2)C2(CCCCC2)OC1=O | / | i | / | / | i | /
O=C(Cc1cn(Cc2cccc(Cl)c2)c2ccccc12)N1CCCCCC1 | -18% | 4.6µM* | -3 | ? | ? | -65%
Cc1cccc(CSc2ncnc3c2cnn3Cc2ccccc2)c1 | -2% | 15µM* | -2 | ? | ? | 13%
Cc1cccc(/C=C/c2onc(C)c2[N+](=O)[O-])n1 | 1% | ? | -1 | 7.3µM* | 10µM* | ?
C=C1CCN([C@@H](CC(C)C)C(=O)NCCC(C)C)S(=O)(=O)c2ccccc21 | -1% | i | -10 | 7% | i | ?
C=CCN1C(c2cccc(C(F)(F)F)c2)=CS/C1=C(\C#N)c1nnc(N2CCOCC2)n1-c1ccccc1 | / | i | / | / | i | /
NC(=O)C(F)(F)C12OC3C4C5CC(C6C5C3C61)C42 (configuration not stated) | 3% | i | 9 | 21µM* | i | ?
CCCCn1c(CN(C)Cc2ccccc2)nc2c1c(=O)n(C)c(=O)n2C | -3% | 2.3µM* | 2 | 15% | ? | -10%
O=C(Nc1ccc(Cl)c(C(F)(F)F)c1)c1nc2ccccc2nc1N1CCCCC1 | / | ? | / | / | i | /
Cn1cc(-c2coc3c(C(=O)Nc4ccccc4)cccc23)cn1 | / | 10µM* | / | / | i | /
O=C(COC(=O)c1nn(-c2ccccc2C(F)(F)F)cc1O)c1ccc(OC(F)F)cc1 | -4% | i | 8 | 1% | i | 2%
COc1ccccc1NC(=O)C(C)OC(=O)C1CCN(S(=O)(=O)c2ccc(C)c(C)c2)CC1 (configuration not stated) | 4% | 7.3µM* | 7 | 15% | i | -2%
O=C(CCCn1c2ccccc2c(=O)c2ccccc21)Nc1cccc(Cl)c1 | / | i | / | / | ? | /
Cc1c(C(=O)NCc2ccco2)sc2nc(-c3ccccc3)cn12 | -12% | i | 4 | ? | 16µM* | ?
COc1ccc(NC(=S)NC(=O)c2ccc3c(c2)OCCO3)cc1 | 8% | i | -11 | 2% | i | -7%
